Reference: PubChem BioAssay (Tox21)
A number with no mark means an inactive call. Records with an inconclusive call do not appear. A call without a number means that no potency is given here. The source made the active and inactive calls. Unless noted, calls follow the shape of the dose curve; as a rule, active = well fitted curve in the direction sought with a large enough effect in the repeat runs; inconclusive = weak or mixed curves; inactive = no such curve, though single readings can be large; an effect the other way counts as inactive or inconclusive.

Tested on: not listed separately
Experiment: qHTS assay to identify small molecule agonists of the androgen receptor (AR) signaling pathway in the presence of an antagonist - cell viability counter screen (AID 1259379);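 also: MDA-kb2 human breast cancer cells carrying an MMTV luciferase reporter; nearly all actives have a fitted effect of over 25% in size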
Conditions: MDA-kb2 viability, CellTiter-Fluor, 16 h; series mostly up to 92.4 µM
Method in brief: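 Fluorescence from CellTiter-Fluor, added after 15 hr and read 1 hr later, gave cell viability. Cells were MDA-kb2 exposed to compounds (15 concentrations) in the presence of 3.0uM nilutamide at 37C, 0% CO2.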
For COc1ccc(CCN(C)CCCC(C#N)(c2cc(OC)c(OC)c(OC)c2)C(C)C)cc1OC (stereo not drawn), the Potency was “inactive”.
With CC(=O)N(CC(O)CO)c1c(I)c(C(=O)NCCO)c(I)c(C(=O)NCC(O)CO)c1I (stereo not drawn) the Potency was “inactive”.
With CCCCCCCCCCCC the Potency was “inactive”.
In the case of CN1CCN(c2cc3c(cc2F)c(=O)c(C(=O)O)cn3-c2ccc(F)cc2)CC1, the Potency is reported as “inactive”.
For Cc1ccc(=O)n(-c2ccccc2)c1, the Potency was “inactive”.
For CC(C)(O)C#CC(C)(C)O, the Potency was “inactive”.
Compound Cc1cccn2c(=O)c(-c3nnn[nH]3)cnc12 has an activity change, negative = cytotoxicity of 1.69% [at 19 µM].
For Nc1c2c(nc3ccccc13)CCCC2O (stereo not drawn), the Potency was “inactive”.
With CN1N=C(C(N)=O)CCC1=O the Potency was “inactive”.
With CC(C)NC(=O)NC(C)C the Potency was “inactive”.
For O=C(CCCN1CCC(O)(c2cccc(C(F)(F)F)c2)CC1)c1ccc(F)cc1, the Potency was “inactive”.
With Cc1[nH]c(=O)c(C#N)cc1-c1ccc2nccn2c1 the Potency was “inactive”.
With C=C[Si](OC(=C)C)(OC(=C)C)OC(=C)C the Potency was “inactive”.
For Cc1nc2c([nH]1)c(=O)n(C)c(=O)n2Cc1ccco1, the Potency was “inactive”.

Tested on: not listed separately
Experiment: qHTS assay to identify small molecule agonists of the estrogen receptor beta (ER-beta) signaling pathway - cell viability counter screen (AID 1259380); also: nearly all actives have a fitted effect of over 30% in size
Conditions: ER-beta-bla HEK293T viability, CellTiter-Glo luminescence, 16 h; series mostly up to 92.4 µM
Method in brief: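 Same-well viability counter screen. Cells: ER-beta-UAS-bla HEK293T, plated 6 hr before compound, in 2% charcoal-stripped FBS. Compound exposure 16 hr, 37C; viability by CellTiter-Glo luminescence after 30 min at room temperature.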
With COc1ccc(CCN(C)CCCC(C#N)(c2cc(OC)c(OC)c(OC)c2)C(C)C)cc1OC (stereo not drawn) the Potency was “inactive”.
For CC1(C)C(O)C(C)(C)C1O (stereo not drawn), the Potency was “inactive”.
In the case of C1OCOCO1, the Potency is reported as “inactive”.
In the case of NS(=O)(=O)c1ccccc1Cl, the Potency is reported as “inactive”.
For O=S(O)CO, the Potency was “inactive”.
With CCCCCCCCCCCC the Potency was “inactive”.
For CO[C@]12C[C@@H](COC(=O)c3cncc(Br)c3)CN(C)[C@@H]1Cc1cn(C)c3cccc2c13, the Potency was “inactive”.
For CC(C)(C)NCCNC(C)(C)C, the Potency was “inactive”.
In the case of CO[Si](CCCOCC1CO1)(OC)OC (stereo not drawn), the Potency is reported as “inactive”.
With CC(C)(O)C#CC(C)(C)O the Potency was “inactive”.
In the case of CCCCCSCCCCC, the Potency is reported as “inactive”.
In the case of Nc1c2c(nc3ccccc13)CCCC2O (stereo not drawn), the Potency is reported as “inactive”.
With CCn1ccnc1CC1COc2ccccc2O1 (stereo not drawn) the Potency was “inactive”.
In the case of O=C(O)c1ccccc1OP(=O)(O)O, the Potency is reported as “inactive”.
With Cc1cc(O)cc2c1O[C@](C)(CCC[C@H](C)CCC[C@H](C)CCCC(C)C)CC2 the Potency was “inactive”.
For Cc1[nH]c(=O)c(C#N)cc1-c1ccc2nccn2c1, the Potency was “inactive”.
With Cn1cc(S(C)=O)c(=O)c2ccc(F)cc21 (stereo not drawn) the Potency was “inactive”.
For C=C(C)C(=O)OCCCCCCCC(C)C, the Potency was “inactive”.
For C=C[Si](OC(=C)C)(OC(=C)C)OC(=C)C, the Potency was “inactive”.
In the case of CCO[Si](CCC1CCC2OC2C1)(OCC)OCC (stereo not drawn), the Potency is reported as “inactive”.
In the case of Cc1cccc(C)c1NC(=O)C(C)N (stereo not drawn), the Potency is reported as “inactive”.
In the case of Cc1nc2c([nH]1)c(=O)n(C)c(=O)n2Cc1ccco1, the Potency is reported as “inactive”.

Target: Androgen receptor (Homo sapiens) (UniProt P10275)
Sequence (P10275 whole entry, looked up): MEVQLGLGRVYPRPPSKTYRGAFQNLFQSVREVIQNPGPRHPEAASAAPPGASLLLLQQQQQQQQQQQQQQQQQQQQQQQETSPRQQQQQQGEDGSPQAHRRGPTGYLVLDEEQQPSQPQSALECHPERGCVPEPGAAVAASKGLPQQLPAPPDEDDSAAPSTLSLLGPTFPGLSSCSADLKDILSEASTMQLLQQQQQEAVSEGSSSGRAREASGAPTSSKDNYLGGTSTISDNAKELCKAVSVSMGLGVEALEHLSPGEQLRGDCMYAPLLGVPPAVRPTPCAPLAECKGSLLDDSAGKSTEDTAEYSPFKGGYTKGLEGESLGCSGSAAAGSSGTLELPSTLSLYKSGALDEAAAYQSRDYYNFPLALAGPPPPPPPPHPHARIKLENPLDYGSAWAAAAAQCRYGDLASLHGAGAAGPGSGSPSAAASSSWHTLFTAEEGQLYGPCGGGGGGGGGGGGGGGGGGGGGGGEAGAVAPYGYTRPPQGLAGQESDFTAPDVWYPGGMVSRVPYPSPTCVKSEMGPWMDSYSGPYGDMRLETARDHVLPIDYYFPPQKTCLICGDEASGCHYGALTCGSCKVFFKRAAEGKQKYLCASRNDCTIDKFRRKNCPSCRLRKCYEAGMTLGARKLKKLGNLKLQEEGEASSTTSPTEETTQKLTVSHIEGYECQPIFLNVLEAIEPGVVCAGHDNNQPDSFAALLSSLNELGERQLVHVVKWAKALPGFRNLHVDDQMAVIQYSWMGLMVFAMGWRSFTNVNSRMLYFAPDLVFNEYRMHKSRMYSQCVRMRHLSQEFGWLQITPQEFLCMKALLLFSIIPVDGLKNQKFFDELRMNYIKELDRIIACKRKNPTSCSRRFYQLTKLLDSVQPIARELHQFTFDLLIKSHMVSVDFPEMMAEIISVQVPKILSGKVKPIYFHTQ
Experiment: qHTS assay to identify small molecule agonists of the androgen receptor (AR) signaling pathway in the presence of an antagonist (AID 1259381; calls by dose curve; also: nearly all actives have a fitted effect of over 15% in size; also: potency is read from the fitted curve at half-maximal effect)
Conditions: MDA-kb2 MMTV-luciferase, AR agonist + nilutamide, 16 h; series mostly up to 42.5 µM
Method in brief: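 Cells are MDA-kb2 (human breast carcinoma, MMTV-luc, AR/GR responsive). Nilutamide is present at 3.0uM final throughout; compounds are added at 15 concentrations and incubated 16hr at 37C before ONE-Glo luminescence detection.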
For CC1(C)C(O)C(C)(C)C1O (stereo not drawn), the Potency was “inactive”.
For O=S(O)CO, the Potency was “inactive”.
With CN1CCN(c2cc3c(cc2F)c(=O)c(C(=O)O)cn3-c2ccc(F)cc2)CC1 the Potency was 26.6 µM (active).
For CO[C@]12C[C@@H](COC(=O)c3cncc(Br)c3)CN(C)[C@@H]1Cc1cn(C)c3cccc2c13, the Potency was “inactive”.
For CCn1ccnc1CC1COc2ccccc2O1 (stereo not drawn), the Potency was “inactive”.
With CN1N=C(C(N)=O)CCC1=O the Potency was “inactive”.
For CC(C)NC(=O)NC(C)C, the Potency was “inactive”.
In the case of C=C(C)C(=O)OCCCCCCCC(C)C, the Potency is reported as “inactive”.

Tested on: not listed separately
Experiment: qHTS assay to identify small molecule antagonists of the estrogen receptor beta (ER-beta) signaling pathway - cell viability counter screen (AID 1259382);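 also: HEK293T cells carrying ER-beta-UAS-bla reporter stimulated with estradiol; nearly all actives have a fitted effect of over 55% in size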
Conditions: ER-beta-UAS-bla HEK293T viability, CellTiter-Glo luminescence, 16 h; series mostly up to 92.4 µM
Method in brief: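 Following a 6 hr plating period, HEK293T cells carrying a UAS-driven beta-lactamase reporter under ER-beta control received compounds and 1nM E2 (final). After 16 hr at 37C and 2 hr substrate loading, CellTiter-Glo luminescence indicated viability.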
With COc1ccc(CCN(C)CCCC(C#N)(c2cc(OC)c(OC)c(OC)c2)C(C)C)cc1OC (stereo not drawn) the Potency was “inactive”.
With CC1(C)C(O)C(C)(C)C1O (stereo not drawn) the Potency was “inactive”.
For CC(=O)N(CC(O)CO)c1c(I)c(C(=O)NCCO)c(I)c(C(=O)NCC(O)CO)c1I (stereo not drawn), the Potency was “inactive”.
In the case of C1OCOCO1, the Potency is reported as “inactive”.
For NS(=O)(=O)c1ccccc1Cl, the Potency was “inactive”.
In the case of O=S(O)CO, the Potency is reported as “inactive”.
In the case of CCCCCCCCCCCC, the Potency is reported as “inactive”.
For CN1CCN(c2cc3c(cc2F)c(=O)c(C(=O)O)cn3-c2ccc(F)cc2)CC1, the Potency was “inactive”.
In the case of Cc1ccc(=O)n(-c2ccccc2)c1, the Potency is reported as “inactive”.
For CO[C@]12C[C@@H](COC(=O)c3cncc(Br)c3)CN(C)[C@@H]1Cc1cn(C)c3cccc2c13, the Potency was “inactive”.
With CC(C)(C)NCCNC(C)(C)C the Potency was “inactive”.
In the case of CO[Si](CCCOCC1CO1)(OC)OC (stereo not drawn), the Potency is reported as “inactive”.
With CC(C)(O)C#CC(C)(C)O the Potency was “inactive”.
For Cc1cccn2c(=O)c(-c3nnn[nH]3)cnc12, the activity change, negative = cytotoxicity was -8.96% [at 19 µM].
In the case of CCCCCSCCCCC, the Potency is reported as “inactive”.
In the case of Nc1c2c(nc3ccccc13)CCCC2O (stereo not drawn), the Potency is reported as “inactive”.
In the case of CCn1ccnc1CC1COc2ccccc2O1 (stereo not drawn), the Potency is reported as “inactive”.
With CN1N=C(C(N)=O)CCC1=O the Potency was “inactive”.
In the case of CC(C)NC(=O)NC(C)C, the Potency is reported as “inactive”.
For OC[C@]1(O)OC[C@@H](O)[C@H](O)[C@@H]1O, the Potency was “inactive”.
In the case of O=C(O)c1ccccc1OP(=O)(O)O, the Potency is reported as “inactive”.
In the case of Cc1cc(O)cc2c1O[C@](C)(CCC[C@H](C)CCC[C@H](C)CCCC(C)C)CC2, the Potency is reported as “inactive”.
With CN(C)CCCSc1ccccc1NC(=O)/C=C/c1ccccc1 the Potency was “inactive”.
With O=C1OC(=O)C2CCCCC12 (stereo not drawn) the Potency was “inactive”.
In the case of CCCCC/C=C\CCC=O, the Potency is reported as “inactive”.
With OCCOc1ccc(OCCO)cc1 the Potency was “inactive”.
For Cc1[nH]c(=O)c(C#N)cc1-c1ccc2nccn2c1, the Potency was “inactive”.
In the case of OC(CCN1CCCCC1)(c1ccccc1)C1CC2C=CC1C2 (stereo not drawn), the Potency is reported as “inactive”.
With Cn1cc(S(C)=O)c(=O)c2ccc(F)cc21 (stereo not drawn) the Potency was “inactive”.
With C=C(C)C(=O)OCCCCCCCC(C)C the Potency was “inactive”.
With C=C[Si](OC(=C)C)(OC(=C)C)OC(=C)C the Potency was “inactive”.
In the case of CCO[Si](CCC1CCC2OC2C1)(OCC)OCC (stereo not drawn), the Potency is reported as “inactive”.
For Cc1cccc(C)c1NC(=O)C(C)N (stereo not drawn), the Potency was “inactive”.
For Cc1nc2c([nH]1)c(=O)n(C)c(=O)n2Cc1ccco1, the Potency was “inactive”.
